According to PubChem BioAssay AID1159580 (chemical genetic matrix, 2015):
The campaign covered roughly 5,500 compounds. About 2,000 (36%) were called active. About 18% were inconclusive and are not listed. Rule as the data show it: active = normalized growth mostly below about 0.91 (no sharp cut-off); inconclusive = no clear call, values can overlap the other calls; inactive = mostly above about 0.92. This is one part of the list.

Experiment: chemical genetic growth profiling, strain panel (AID 1159580);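 also: tested at 20 µM; growth read once vehicle control cultures reached saturation at 30 °C; 1 = growth at the plate median or of vehicle wells; lower values mean less growth of the strain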
Settings: growth OD
[1] = S. cerevisiae deletion strains, locus YAL040C, strain CLN3, hits give low values
[2] = S. cerevisiae deletion strains, locus YCL061C, strain MRC1 (second series), hits give low values
[3] = S. cerevisiae deletion strains, locus YDR150W, strain NUM1, hits give low values
[4] = S. cerevisiae deletion strains, locus YDR363W, strain ESC2, hits give low values
[5] = S. cerevisiae deletion strains, locus YER002W, strain NOP16, hits give low values
[6] = S. cerevisiae deletion strains, locus YMR263W, strain SAP30, hits give low values
[7] = S. cerevisiae deletion strains, locus YMR307W, strain GAS1, hits give low values
[8] = S. cerevisiae deletion strains, locus YNL175C, strain NOP13, hits give low values
[9] = S. cerevisiae deletion strains, locus YNL197C, strain WHI3, hits give low values
[10] = S. cerevisiae deletion strains, locus YNL224C, strain SQS1, hits give low values
[11] = S. cerevisiae deletion strains, locus YOR083W, strain WHI5 (second series), hits give low values
[12] = S. cerevisiae deletion strains, locus YPL055C, strain LGE1, hits give low values
[13] = S. cerevisiae deletion strains, locus YAL013W, strain DEP1, hits give low values
[14] = S. cerevisiae deletion strains, locus YJR075W, strain HOC1, hits give low values
[15] = S. cerevisiae deletion strains, locus YNL153C, strain GIM3, hits give low values
[16] = S. cerevisiae deletion strains, locus YNL322C, strain KRE1, hits give low values
[17] = S. cerevisiae deletion strains, locus YPL241C, strain CIN2, hits give low values

Measured: normalized growth

CNC(=O)c1cc2c(cn1)[nH]c1ccccc12
inactive: [1] 1.01 | [2] 1.01 | [3] 1 | [4] 1.01 | [5] 0.995 | S. cerevisiae deletion strains, locus YGR229C, strain SMI1, hits give low values 1.05 | [6] 1 | [7] 0.997 | S. cerevisiae deletion strains, locus YNL128W, strain TEP1, hits give low values 0.97 | [8] 0.986 | [9] 0.983 | [10] 0.989 | [11] 0.993 | [12] 1.02

C=CC1CN2CCC1CC2C(OC(C)=O)c1ccnc2ccc(OC)cc12 (configuration not stated)
inactive: [13] 1.01 | S. cerevisiae deletion strains, locus YBR229C, strain ROT2, hits give low values 0.993 | S. cerevisiae deletion strains, locus YDL101C, strain DUN1, hits give low values 1 | [3] 1.02 | S. cerevisiae deletion strains, locus YEL061C, strain CIN8, hits give low values 0.957 | S. cerevisiae deletion strains, locus YGR078C, strain PAC10, hits give low values 1 | S. cerevisiae deletion strains, locus YHR030C, strain SLT2, hits give low values 1.06 | S. cerevisiae deletion strains, locus YHR087W, strain rtc3, hits give low values 0.95 | S. cerevisiae deletion strains, locus YJL187C, strain SWE1, hits give low values 1.01 | S. cerevisiae deletion strains, locus YJR043C, strain POL32, hits give low values 1 | [14] 0.997 | S. cerevisiae deletion strains, locus YKL190W, strain CNB1, hits give low values 0.982 | S. cerevisiae deletion strains, locus YLR039C, strain RIC1, hits give low values 1.06 | S. cerevisiae deletion strains, locus YLR058C, strain SHM2 (second series), hits give low values 1 | S. cerevisiae deletion strains, locus YLR085C, strain ARP6, hits give low values 0.975 | S. cerevisiae deletion strains, locus YLR262C, strain YPT6, hits give low values 1.06 | S. cerevisiae deletion strains, locus YML094W, strain GIM5, hits give low values 0.997 | S. cerevisiae deletion strains, locus YMR219W, strain ESC1, hits give low values 1 | [6] 0.984 | [7] 0.916 | [15] 1.02 | S. cerevisiae deletion strains, locus YNL298W, strain CLA4 (second series), hits give low values 0.967 | [16] 1 | S. cerevisiae deletion strains, locus YNR030W, strain Alg12, hits give low values 0.998 | [12] 0.999 | [17] 1 | S. cerevisiae deletion strains, locus YPR135W, strain CTF4, hits give low values 1 | S. cerevisiae strains, strain wild type, hits give low values 0.974

CNCCC(Oc1ccccc1OC)c1ccccc1 (configuration not stated)
inactive: [13] 0.996 | [1] 1.01 | [2] 1 | [3] 1.01 | [4] 1 | [5] 1 | [14] 1.01 | [15] 1.03 | [8] 1 | [9] 1.01 | [10] 1.01 | [16] 1 | [11] 1.03 | [12] 1.02 | [17] 0.996
